Bioassay records (PubChem BioAssay)
Vif-A3F inh: qHTS for Inhibitors of Vif-A3F Interactions: qHTS. 390,000 tested, 0.2% active. Potency, µM (doses to about 46.1 µM), for the others: top-dose activity, negative = active. HeLa A3F-eYFP + Vif (tagged APOBEC3F with the HIV-1 protein that degrades it), YFP fluorescence increase; further: potency means the concentration at half of the fitted maximal effect; % of control where 0% means no effect; nearly all actives have a fitted effect of over 65% in size
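Fluorescence increase (Ex 488/Em 500-530) after overnight compound treatment at 37 deg C flags inhibition of Vif-driven A3F-eYFP loss in stable HeLa A3F-eYFP/Vif cells seeded overnight beforehand.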
IDH1 R132H inh: qHTS for Inhibitors of mutant isocitrate dehydrogenase 1 (IDH1): qHTS; Isocitrate dehydrogenase [NADP] cytoplasmic (Homo sapiens), O75874; AID 602179, 2012; 390,000 tested, 0.093% active; IDH1-R132H enzyme, NADPH consumption, diaphorase/resazurin fluorescence; Potency, µM (doses to about 76.6 µM), inactives show at the highest dose activity change, negative = inhibition, usual class: inhibitors; further: potency means the concentration at half of the fitted maximal effect; on the % scale 0 is the no-effect control and ±100 the full control effect; nearly all actives have a fitted effect of over 65% in size
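IDH1-R132H (0.5 ug/mL) preincubated 30 min with compound, then NADPH (0.016 mM) and alpha-KG (2 mM) added; 80 min at RT, pH 7.5. Remaining NADPH coupled via diaphorase/resazurin to fluorescence (540/590 nm); concentration-response curves normalized to no-enzyme control.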
Vif-APOBEC3G blk: qHTS for Inhibitors of Vif-A3G Interactions: qHTS | 410,000 tested, 0.076% active | Potency, µM (titrated, usually from 46.1 µM), without a hit: at the highest dose activity, negative = active, actives largely listed as inhibitors | HeLa A3G-eYFP + Vif (tagged APOBEC3G with the HIV-1 protein that degrades it), YFP fluorescence, overnight | DNA dC->dU-editing enzyme APOBEC-3G (Homo sapiens), Q9HC16; further: potency means the concentration at half of the fitted maximal effect; on the % scale 0 is the no-effect control and ±100 the full control effect; nearly all actives have a fitted effect of over 60% in size
Target sequence (Q9HC16 whole entry, looked up): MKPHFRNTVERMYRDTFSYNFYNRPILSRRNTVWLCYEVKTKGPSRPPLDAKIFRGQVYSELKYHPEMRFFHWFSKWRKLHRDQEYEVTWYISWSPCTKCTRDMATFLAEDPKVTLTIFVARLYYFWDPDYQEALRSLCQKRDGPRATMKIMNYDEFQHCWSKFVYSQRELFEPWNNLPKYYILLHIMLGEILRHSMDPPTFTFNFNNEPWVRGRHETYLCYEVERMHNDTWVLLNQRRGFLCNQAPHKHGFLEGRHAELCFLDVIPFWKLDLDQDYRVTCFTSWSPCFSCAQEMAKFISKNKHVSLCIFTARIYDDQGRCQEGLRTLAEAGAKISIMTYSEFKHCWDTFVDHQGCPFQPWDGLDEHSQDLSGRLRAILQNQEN
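HeLa cells stably expressing Vif and C-terminally eYFP-tagged A3G, seeded overnight at 37 deg C, then exposed to compound by pintool overnight at 37 deg C. Rise in yellow fluorescence (Ex 488/Em 500-530, Acumen) marks blocked Vif-driven A3G degradation.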
LDHA block: qHTS assay for inhibitors of human lactate dehydrogenase; AID 1347041, 2019; 480,000 tested, 0.15% active; activity change, % (values are at about 110 or 230 µM); purified LDHA, NADH/diaphorase-resazurin fluorescence; stronger effect = lower value; in the data active means activity change below about -30%; inconclusive means mostly about -25% to -30%;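 further: plate controls were DMSO wells for no effect and wells without enzyme for full effect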
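Human LDH5 (2 nM) was incubated with 0.06 mM NADH and 0.2 mM pyruvate for 5 min at room temperature in Tris pH 7.4. Remaining NADH was coupled through diaphorase/resazurin, and resorufin fluorescence was read at 0 and 20 min.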
Tb PGK inh: qHTS Assay to Find Inhibitors of Phosphoglycerate Kinase. Phosphoglycerate kinase, glycosomal (Trypanosoma brucei brucei), P07378. PGK/GAPDH coupled, Kinase-Glo luminescence, 60 min. Potency, µM (titrated, usually from 57.5 µM), for the others: top-dose activity change, negative = inhibition, hits mostly inhibitors. 380,000 tested, 0.043% active. AID 602233, 2012; further: potency means the concentration at half of the fitted maximal effect; on the % scale 0 is the no-effect control and ±100 the full control effect; nearly all actives have a fitted effect of over 60% in size
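Recombinant glycosomal PGK reaction used 1,3-bisphosphoglycerate generated in-well by GAPDH (100nM final) in 100mM TEA pH 7.6, 5mM MgCl2, 0.01% Tween-20. After 60 minutes at room temperature, ATP was read by Kinase-Glo Plus luminescence end-point.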
Pin1 inhibitor: qHTS Assay to Find Inhibitors of Pin1; Pin1 FP peptide displacement, HiFluor488, 10 min; Potency, µM (titrated, usually from 115 µM), for inactives: at the top dose activity, negative = inhibition, most hits filed as inhibitors; 390,000 tested, 0.009% active; AID 504891, 2011; active means well fitted inhibition curve with a large enough effect in the polarisation, with a control signal flat, not every such curve was filed as active; inconclusive means small, poorly fitted or top-dose-only effect, or effect the other way, or a change in a side signal; inactive means no such curve, though single readings can be large or run the other way; the % refers to the polarisation; further: potency means the concentration at half of the fitted maximal effect; on the % scale 0 is the no-effect control and ±100 the full control effect
Target sequence (Q13526 whole entry, looked up): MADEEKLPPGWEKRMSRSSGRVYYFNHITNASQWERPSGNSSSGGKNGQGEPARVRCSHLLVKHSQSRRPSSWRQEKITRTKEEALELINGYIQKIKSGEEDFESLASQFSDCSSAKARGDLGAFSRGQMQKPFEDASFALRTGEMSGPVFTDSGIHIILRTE
Resorufin autofl: qHTS for Inhibitors of mutant isocitrate dehydrogenase 1 (IDH1): Cherrypicks Autofluorescence Interference; shares compounds with IDH1 R132H inh; Resorufin detection reagent fluorescence interference, cell-free; inhibition of signal, % at 51.2 µM; 750 tested, under 10 active;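 further: 0% = wells with normal resorufin and full inhibition = wells lacking resorufin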
IDH1 WT: qHTS for Inhibitors of mutant isocitrate dehydrogenase 1 (IDH1): Cherrypicks in WT IDH1; shares compounds with IDH1 R132H inh; WT IDH1 enzyme, NADPH diaphorase/resazurin fluorescence; Potency, µM (highest dose often 115 µM), for the others: top-dose activity change, negative = inhibition, most hits filed as inhibitors; 750 tested, 9% active;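 further: potency means the concentration at half of the fitted maximal effect; 0% = full WT IDH1 enzyme control and full inhibition = no enzyme wells; nearly all actives have a fitted effect of over 55% in size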
IDH1 R132H conf: qHTS for Inhibitors of mutant isocitrate dehydrogenase 1 (IDH1): Confirmation of Cherrypicks. IDH1 R132H enzyme, NADPH diaphorase/resazurin fluorescence. shares compounds with IDH1 R132H inh. 750 tested, 83% active. Potency, µM (highest dose often 76.6 µM), without a hit: at the highest dose activity change, negative = inhibition, usual class: inhibitors; further: potency means the concentration at half of the fitted maximal effect; nearly all actives have a fitted effect of over 50% in size
* = called active by the depositor. Hits are enriched below; roughly 0.49% of the tested compounds scored in any of these assays. Unless noted, the call rests on the fitted dose curve; in most records, active means well fitted curve in the direction sought with a large enough effect; inconclusive means small, poorly fitted or top-dose-only effect, or another doubt; inactive means no such curve, though single readings can be large; an effect the other way counts as inactive or inconclusive.

How did N=c1c(S(=O)(=O)c2ccc(Br)cc2)cc2c(=O)n3ccccc3nc2n1C1CCCC1 do in these assays?
Vif-A3F inh: -26%; IDH1 R132H inh: -6%; Vif-APOBEC3G blk: -3%; LDHA block: -2; Tb PGK inh: 4%; Pin1 inhibitor: -2%

What do the screens show for `CCOC(=O)c1ccc(N2C(=O)c3n[nH]c(-c4ccco4)c3C2c2cccc(OC)c2)cc1` (configuration not stated)?
Vif-A3F inh: -12%; IDH1 R132H inh: inconclusive; Vif-APOBEC3G blk: 0%; LDHA block: 4; Tb PGK inh: inactive; Pin1 inhibitor: 38%; Resorufin autofl: -1; IDH1 WT: 0%; IDH1 R132H conf: inconclusive

Results for CCc1cccc(C)c1Nc1c(-c2ccc(N(C)C)cc2)nc2cnccn12 ?
Vif-A3F inh: 3%; IDH1 R132H inh: 32µM*; Vif-APOBEC3G blk: -16%; LDHA block: 7; Tb PGK inh: -2%; Pin1 inhibitor: 23%; Resorufin autofl: -9; IDH1 WT: -7%; IDH1 R132H conf: 16µM*

How did CN(C)c1ccc(/C=N/NC(=O)c2ccccc2)cc1 do in these assays?
Vif-A3F inh: -6%; IDH1 R132H inh: 0%; Vif-APOBEC3G blk: inconclusive; LDHA block: -6; Tb PGK inh: -25%; Pin1 inhibitor: -11%

What do the screens show for `CCOC(=O)/C=c1\s/c(=C\c2ccc(C(=O)OC)cc2)c(=O)n1CC(=O)Nc1ccccc1`?
Vif-A3F inh: inconclusive; IDH1 R132H inh: 3%; Vif-APOBEC3G blk: 1%; LDHA block: -2; Tb PGK inh: -6%; Pin1 inhibitor: inconclusive

How did CN(CC(=O)Nc1ccccc1F)CC(=O)Nc1ccc(F)c(F)c1F do in these assays?
Vif-A3F inh: -6%; IDH1 R132H inh: -4%; Vif-APOBEC3G blk: 0%; LDHA block: -1; Pin1 inhibitor: -4%

How did COc1ccc(CN(CCC(c2ccccc2)c2ccc(OC(C)C)cc2)C(=O)CCl)cc1OC (configuration not stated) do in these assays?
Vif-A3F inh: 8%; IDH1 R132H inh: inconclusive; Vif-APOBEC3G blk: -12%; LDHA block: -1; Tb PGK inh: -9%; Pin1 inhibitor: 27%; Resorufin autofl: -7; IDH1 WT: -17%; IDH1 R132H conf: 7.9µM*

Results for O=C(O)CNS(=O)(=O)c1cccs1 ?
LDHA block: 2

Results for Cc1cccc2c1N(CCOc1ccc(C(C)(C)C)cc1)C(=O)C2=O ?
Vif-A3F inh: 9%; IDH1 R132H inh: inconclusive; Vif-APOBEC3G blk: 1%; LDHA block: -3; Tb PGK inh: -8%; Pin1 inhibitor: -7%; Resorufin autofl: -4; IDH1 WT: -18%; IDH1 R132H conf: 25µM*

What do the screens show for `O=C(O)c1ccc(COc2ccccc2/C=N/O)cc1`?
LDHA block: 0
